Data reported in PubChem BioAssay (Tox21).
Inconclusive results are not listed. A call without a number means that no potency is given here. More than one record can exist for a structure, and the calls need not agree. Active and inactive are the calls of the source. Calls follow the shape of the dose curve; as a rule, active = well fitted activation curve with a large enough effect in the signal ratio in the repeat runs (not every such curve was filed as active); inconclusive = weak or mixed curves; inactive = flat fitted curve, though single readings scatter; the % refers to the signal ratio.

Test: qHTS assay to identify small molecule agonists of H2AX (AID 1224845); also: potency is read from the fitted curve at half-maximal effect
Details: CHO-K1 phospho-H2AX Ser139 HTRF, 3 h; series mostly up to 154 µM; activation (H2AX phosphorylation): at the top concentration
Procedure, shortened: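 Wild-type CHO-K1 cells plated overnight, then exposed 3 hr at 37C to compounds at 15 concentrations (0.76% DMSO). Lysed, then HTRF anti-pH2AX(S139)-cryptate/anti-H2AX-d2 detection after 24 hr at room temperature; emissions 665 and 620 nm.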
With `CCCN(CCC)c1c([N+](=O)[O-])cc(C(F)(F)F)cc1[N+](=O)[O-]` the Potency was “inactive”. With `COC(=O)NC(=S)Nc1ccccc1NC(=S)NC(=O)OC` the Potency was “inactive”. For `CCC(C)(CC)c1cc(NC(=O)c2c(OC)cccc2OC)on1`, the Potency was “inactive”. With `CN(C)[C@@H]1C(=O)C(C(N)=O)=C(O)[C@@]2(O)C(=O)C3=C(O)c4c(O)cccc4[C@@](C)(O)[C@H]3C[C@@H]12` the “activation (H2AX phosphorylation)” value was 0.212% (inactive). In the case of `CCN(CC)CCO`, the Potency is reported as “inactive”. With `CC1OC(C)OC(C)O1` (centres undefined) the Potency was “inactive”. For `COc1ccc2c3c1O[C@H]1[C@@H](O)C=C[C@H]4[C@@H](C2)N(C)CC[C@@]341`, the Potency was 99.2 µM (active) and inactive. For `CC(Oc1ccc(Cl)cc1Cl)C(=O)O` (centres undefined), the Potency was “inactive”. With `Nc1c(Cl)c(Cl)nc(C(=O)O)c1Cl` the Potency was “inactive”. With `O=C(O)c1ccccn1` the Potency was “inactive”. In the case of `CCCCN(CC)C(=O)SCCC`, the Potency is reported as “inactive”. For `CCNc1nc(NC(C)(C)C)nc(SC)n1`, the Potency was “inactive”. In the case of `NCCc1ccc(O)cc1`, the Potency is reported as “inactive”. In the case of `CCN(CC)c1ccccc1`, the Potency is reported as “inactive”. With `O=c1ccc(=O)[nH][nH]1` the Potency was “inactive”. For `CCOC(=O)c1ccccc1C(=O)OCC`, the Potency was “inactive”. For `COC(=O)c1ccccc1C(=O)OC`, the Potency was “inactive”. With `CN1C(=O)CN=C(c2ccccc2)c2cc(Cl)ccc21` the “activation (H2AX phosphorylation)” value was 3.78% [at 70.9 µM] (inactive). In the case of `COC(=O)c1ccccc1N`, the Potency is reported as “inactive”. In the case of `[N-]=[N+]=[N-]`, the Potency is reported as “inactive”. With `C=CCO` the Potency was “inactive”. In the case of `O=S(=O)(c1ccc(Cl)cc1)c1cc(Cl)c(Cl)cc1Cl`, the Potency is reported as “inactive”. For `CCC[N+](=O)[O-]`, the Potency was 5.56 µM (active) and inactive. For `CCCC1COC(Cn2cncn2)(c2ccc(Cl)cc2Cl)O1` (centres undefined), the Potency was “inactive”. With `CCCCCOC(=O)c1ccccc1C(=O)OCCCCC` the Potency was “inactive”. With `C=C(C)CCl` the Potency was “inactive”. For `C1CN2CCN1CC2`, the Potency was “inactive”. In the case of `CCOP(=S)(OCC)Oc1cnc2ccccc2n1`, the Potency is reported as “inactive”. For `Cc1ccc([N+](=O)[O-])cc1C`, the Potency was “inactive”. For `CC(C)=C[C@@H]1[C@@H](C(=O)OCc2coc(Cc3ccccc3)c2)C1(C)C`, the Potency was “inactive”. With `C[C@]12CC[C@H]3[C@@H](CC[C@@]45O[C@@H]4C(O)=C(C#N)C[C@]35C)[C@@H]1CC[C@@H]2O` the Potency was “inactive”. For `c1ccc(OP(Oc2ccccc2)Oc2ccccc2)cc1`, the Potency was “inactive”. With `O=C1CCCN1` the Potency was “inactive”. In the case of `c1ccc2c(c1)oc1ccccc12`, the Potency is reported as “inactive”.

Test: qHTS assay to identify small molecule agonists of the hypoxia (HIF-1) signaling pathway (AID 1224846)
Details: HRE-bla ME-180 cells, beta-lactamase ratio, 17 h; series mostly up to 76.8 µM; activation: at the top concentration
Procedure, shortened: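 Compounds added to ME-180 cells carrying hypoxia-response-element beta-lactamase reporter (0.5% dialyzed FBS, 5 h preplating), 17 h at 37C; agonist activity detected by CCF4-AM B/G FRET read-out.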
With `CCCN(CCC)c1c([N+](=O)[O-])cc(C(F)(F)F)cc1[N+](=O)[O-]` the “activation” value was -0.0702% (inactive). For `COC(=O)NC(=S)Nc1ccccc1NC(=S)NC(=O)OC`, the outcome was “inactive”. For `CCC(C)(CC)c1cc(NC(=O)c2c(OC)cccc2OC)on1`, the outcome was “inactive”. With `CCN(CC)CCO` the outcome was “inactive”. With `CC1OC(C)OC(C)O1` (centres undefined) the outcome was “inactive”. With `COc1ccc2c3c1O[C@H]1[C@@H](O)C=C[C@H]4[C@@H](C2)N(C)CC[C@@]341` the outcome was “inactive”. With `CC(Oc1ccc(Cl)cc1Cl)C(=O)O` (centres undefined) the outcome was “inactive”. With `Nc1c(Cl)c(Cl)nc(C(=O)O)c1Cl` the outcome was “inactive”. For `O=C(O)c1ccccn1`, the outcome was “inactive”. In the case of `CCCCN(CC)C(=O)SCCC`, the outcome is reported as “inactive”. For `CCNc1nc(NC(C)(C)C)nc(SC)n1`, the outcome was “inactive”. In the case of `Cc1ccc(N)cc1N`, the outcome is reported as “inactive”. For `CCCCN(CCCC)SN(C)C(=O)Oc1cccc2c1OC(C)(C)C2`, the outcome was “inactive”. For `CCN(CC)c1ccccc1`, the outcome was “inactive”. For `O=c1ccc(=O)[nH][nH]1`, the outcome was “inactive”. In the case of `CCOC(=O)c1ccccc1C(=O)OCC`, the outcome is reported as “inactive”. In the case of `COC(=O)c1ccccc1C(=O)OC`, the outcome is reported as “inactive”. With `CN1C(=O)CN=C(c2ccccc2)c2cc(Cl)ccc21` the outcome was “inactive”. With `COC(=O)c1ccccc1N` the outcome was “inactive”. For `[N-]=[N+]=[N-]`, the outcome was “inactive”. For `C=CCO`, the outcome was “inactive”. With `O=S(=O)(c1ccc(Cl)cc1)c1cc(Cl)c(Cl)cc1Cl` the outcome was “inactive”. For `CCC[N+](=O)[O-]`, the “activation” value was -1.62% (inactive). In the case of `CCCC1COC(Cn2cncn2)(c2ccc(Cl)cc2Cl)O1` (centres undefined), the outcome is reported as “inactive”. For `CCCCCOC(=O)c1ccccc1C(=O)OCCCCC`, the outcome was “inactive”. For `C=C(C)CCl`, the outcome was “inactive”. For `C1CN2CCN1CC2`, the outcome was “inactive”. In the case of `CCOP(=S)(OCC)Oc1cnc2ccccc2n1`, the outcome is reported as “inactive”. For `Cc1ccc([N+](=O)[O-])cc1C`, the outcome was “inactive”. In the case of `CC(C)=C[C@@H]1[C@@H](C(=O)OCc2coc(Cc3ccccc3)c2)C1(C)C`, the outcome is reported as “inactive”. In the case of `C[C@]12CC[C@H]3[C@@H](CC[C@@]45O[C@@H]4C(O)=C(C#N)C[C@]35C)[C@@H]1CC[C@@H]2O`, the “activation” value is reported as -0.996% [at 35.5 µM] (inactive). In the case of `c1ccc(OP(Oc2ccccc2)Oc2ccccc2)cc1`, the outcome is reported as “inactive”. With `O=C1CCCN1` the outcome was “inactive”. With `c1ccc2c(c1)oc1ccccc12` the outcome was “inactive”. For `Cc1cccc([N+](=O)[O-])c1`, the outcome was “inactive”.
